Laboratory results as given in PubChem BioAssay AID1159580 (chemical genetic matrix, 2015).
Several values for one entry are separate records, joined by “and”; a condition that tells them apart may be missing. Equal entries are not always repeated. Screen size: about 5,500 compounds; about 2,000 (36%) were called active. Inconclusive results (about 18%) are left out. Cut-off read from the data, not from the text of the source: active = normalized growth mostly below about 0.91 (no sharp cut-off); inconclusive = no clear call, values can overlap the other calls; inactive = mostly above about 0.92. Some of the results follow.

Experiment: chemical genetic growth profiling, strain panel (AID 1159580);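 note: tested at 20 µM; growth read once vehicle control cultures reached saturation at 30 °C; 1 = growth at the plate median or of vehicle wells; lower values mean less growth of the strain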
Details: S. cerevisiae deletion strains, growth OD

Measured: normalized growth

COc1ccc2c(c1O)-c1c(OC)c(OC)cc3c1[C@H](C2)N(C)CC3
inactive: locus YAL021C, strain ccr4, active compounds read low 0.926 | locus YAL026C, strain drs2, active compounds read low 0.985 | locus YAL030W, strain snc1, active compounds read low 0.989 | locus YBL061C, strain skt5, active compounds read low 0.99 | locus YBR009C, strain hhf1, active compounds read low 1.01 | locus YBR021W, strain FUR4, active compounds read low 1.02 | locus YBR023C, strain chs3, active compounds read low 0.988 | locus YBR171W, strain sec66, active compounds read low 0.976 | locus YBR229C, strain ROT2, active compounds read low 1 | locus YBR231C, strain swc5, active compounds read low 0.991 | locus YBR279W, strain paf1, active compounds read low 0.978 | locus YCL011C, strain gbp2, active compounds read low 0.979 | locus YCL016C, strain dcc1, active compounds read low 0.983 | locus YCL029C, strain bik1, active compounds read low 1.04 | locus YCL061C, strain MRC1, active compounds read low 0.979 | locus YCL069W, strain vba3, active compounds read low 0.981 | locus YCR088W, strain abp1, active compounds read low 0.975 | locus YDL005C, strain med2, active compounds read low 0.982 | locus YDL035C, strain GPR1, active compounds read low 1.06 | locus YDL040C, strain nat1, active compounds read low 0.982 | locus YDL074C, strain BRE1, active compounds read low 1.1 | locus YDL101C, strain DUN1, active compounds read low 1.02 | locus YDL185W, strain tfp1, active compounds read low 1.03 | locus YDL192W, strain arf1, active compounds read low 1.03 | locus YDR001C, strain nth1, active compounds read low 0.982 | locus YDR069C, strain doa4, active compounds read low 0.989 | locus YDR101C, strain arx1, active compounds read low 1.03 | locus YDR137W, strain rgp1, active compounds read low 0.983 | locus YDR150W, strain NUM1, active compounds read low 1.01 | locus YDR159W, strain sac3, active compounds read low 1 | locus YDR162C, strain NBP2, active compounds read low 1.01 | locus YDR195W, strain ref2 0.991 | locus YDR297W, strain sur2, active compounds read low 0.974 | locus YDR318W, strain mcm21, active compounds read low 1.01 | locus YDR334W, strain swr1, active compounds read low 0.951 | locus YDR335W, strain msn5, active compounds read low 0.977 | locus YDR388W, active compounds read low 1.02 | locus YDR392W, strain spt3, active compounds read low 0.931 | locus YDR502C, strain sam2, active compounds read low 1.01 | locus YEL003W, strain gim4, active compounds read low 0.982 | locus YEL037C, strain rad23, active compounds read low 0.988 | locus YEL061C, strain CIN8 (second series), active compounds read low 0.987 | locus YEL061C, strain CIN8, active compounds read low 1.02 | locus YER015W, strain faa2, active compounds read low 0.991 | locus YER016W, strain bim1, active compounds read low 0.985 | locus YER110C, active compounds read low 1.01 | locus YER111C, strain swi4, active compounds read low 0.995 | locus YER155C, strain BEM2 (second series), active compounds read low 1.01 | locus YER155C, strain BEM2, active compounds read low 1 | locus YER167W, strain BCK2, active compounds read low 1.02 | locus YFR010W, strain ubp6, active compounds read low 0.987 | locus YGL078C, strain dbp3, active compounds read low 1.02 | locus YGL086W, strain mad1, active compounds read low 1.04 | locus YGL167C, strain pmr1, active compounds read low 0.999 | locus YGL173C, strain kem1, active compounds read low 0.975 | locus YGL227W, strain vid30, active compounds read low 0.989 | locus YGL240W, strain doc1, active compounds read low 0.996 | locus YGL248W, strain PDE1, active compounds read low 1.01 | locus YGL253W, strain hxk2, active compounds read low 1.01 | locus YGR135W, strain pre9, active compounds read low 1 | locus YGR252W, strain gcn5, active compounds read low 0.991 | locus YHR013C, strain ard1, active compounds read low 0.95 | locus YHR027C, strain rpn1, active compounds read low 0.988 | locus YHR030C, strain SLT2, active compounds read low 1.02 and 0.976 | locus YHR079C, strain IRE1 (second series), active compounds read low 1.01 | locus YHR079C, strain IRE1, active compounds read low 0.993 | locus YHR094C, strain hxt1, active compounds read low 1.01 | locus YHR129C, strain ARP1, active compounds read low 1.03 | locus YHR142W, strain chs7, active compounds read low 0.915 | locus YHR200W, strain rpn10, active compounds read low 1.04 | locus YIL066C, strain RNR3, active compounds read low 1.04 | locus YIL073C, strain SPO22, active compounds read low 1.1 | locus YIL125W, strain kgd1, active compounds read low 1.01 | locus YIR030C, strain dcg1, active compounds read low 1.01 | locus YJL092W, strain hpr5, active compounds read low 0.97 | locus YJL095W, strain BCK1 (second series), active compounds read low 0.995 | locus YJL095W, strain BCK1, active compounds read low 1.03 and 1.01 | locus YJL115W, strain asf1, active compounds read low 0.957 | locus YJL129C, strain trk1, active compounds read low 0.959 | locus YJL134W, strain LCB3, active compounds read low 1.01 | locus YJL154C, strain vps35, active compounds read low 0.982 | locus YJL164C, strain tpk1, active compounds read low 0.972 | locus YJL166W, strain qcr8, active compounds read low 0.987 | locus YJL168C, strain set2, active compounds read low 1.03 | locus YJL187C, strain SWE1 (second series), active compounds read low 1.03 | locus YJL187C, strain SWE1, active compounds read low 0.994 | locus YJR043C, strain POL32, active compounds read low 1.03 | locus YJR066W, strain TOR1, active compounds read low 0.947 | locus YKL009W, strain mrt4, active compounds read low 1.12 | locus YKL068W, active compounds read low 1 | locus YKL085W, strain MDH1 (second series), active compounds read low 1.01 | locus YKL085W, strain MDH1, active compounds read low 1.01 | locus YKL160W, strain elf1, active compounds read low 0.965 | locus YKR001C, strain vps1, active compounds read low 1.03 | locus YKR026C, strain gcn3, active compounds read low 0.981 | locus YKR091W, strain srl3, active compounds read low 0.975 | locus YLL001W, strain dnm1, active compounds read low 0.986 | locus YLL026W, active compounds read low 0.989 | locus YLL041C, strain sdh2, active compounds read low 0.975 | locus YLR027C, strain aat2, active compounds read low 0.987 | locus YLR039C, strain RIC1, active compounds read low 1.09 | locus YLR058C, strain SHM2, active compounds read low 1.01 | locus YLR102C, strain apc9, active compounds read low 1.02 | locus YLR113W, strain HOG1, active compounds read low 1 | locus YLR221C, strain rsa3, active compounds read low 0.981 | locus YLR258W, strain gsy2, active compounds read low 0.999 | locus YLR262C, strain YPT6 (second series), active compounds read low 0.972 | locus YLR262C, strain YPT6, active compounds read low 1.1 | locus YLR268W, strain sec22, active compounds read low 1.05 | locus YLR320W, strain mms22, active compounds read low 1.01 | locus YLR330W, strain CHS5, active compounds read low 1.02 | locus YLR342W, strain FKS1 (second series), active compounds read low 1.06 | locus YLR342W, strain FKS1, active compounds read low 0.986 | locus YLR357W, strain rsc2, active compounds read low 1 | locus YLR370C, strain arc18, active compounds read low 0.979 | locus YLR371W, strain rom2, active compounds read low 1.03 | locus YLR384C, strain iki3, active compounds read low 0.996 | locus YLR418C, strain cdc73, active compounds read low 1.02 | locus YML016C, strain PPZ1, active compounds read low 1.01 | locus YML032C, strain rad52, active compounds read low 1.02 | locus YML120C, strain ndi1, active compounds read low 0.966 | locus YML124C, strain tub3, active compounds read low 1 | locus YMR058W, strain fet3, active compounds read low 0.968 | locus YMR078C, strain ctf18, active compounds read low 1.02 | locus YMR125W, strain sto1, active compounds read low 0.99 | locus YMR129W, active compounds read low 1.01 | locus YMR205C, strain PFK2, active compounds read low 1.01 | locus YMR223W, strain ubp8, active compounds read low 0.994 | locus YMR231W, strain pep5, active compounds read low 0.987 | locus YMR307W, strain GAS1, active compounds read low 1.11 | locus YNL067W, strain RPL9B, active compounds read low 1.01 | locus YNL071W, strain lat1, active compounds read low 0.983 | locus YNL183C, strain NPR1, active compounds read low 0.954 | locus YNL209W, strain ssb2, active compounds read low 0.983 | locus YNL233W, strain BNI4, active compounds read low 1.01 | locus YNL248C, strain rpa49, active compounds read low 0.912 | locus YNL250W, strain rad50, active compounds read low 1.01 | locus YNL271C, strain bni1, active compounds read low 1.03 | locus YNL298W, strain CLA4, active compounds read low 1.01 | locus YNL307C, strain MCK1, active compounds read low 1.02 | locus YNL322C, strain KRE1 (second series), active compounds read low 0.974 | locus YNL322C, strain KRE1, active compounds read low 1.02 | locus YNR049C, strain mso1, active compounds read low 0.987 | locus YNR052C, strain pop2, active compounds read low 1.02 | locus YOL006C, strain TOP1, active compounds read low 1.21 | locus YOL012C, strain htz1 1.07 | locus YOL147C, strain pex11, active compounds read low 1.01 | locus YOR001W, strain rrp6, active compounds read low 0.955 | locus YOR061W, strain CKA2, active compounds read low 1.02 | locus YOR069W, strain VPS5, active compounds read low 1.01 | locus YOR070C, strain gyp1, active compounds read low 0.989 | locus YOR080W, strain dia2, active compounds read low 0.999 | locus YOR083W, strain WHI5, active compounds read low 0.943 | locus YOR106W, strain vam3, active compounds read low 0.945 | locus YOR136W, strain idh2, active compounds read low 1.02 | locus YOR144C, strain elg1, active compounds read low 1.01 | locus YOR184W, strain ser1, active compounds read low 1.06 | locus YOR231W, strain MKK1, active compounds read low 1 | locus YOR265W, strain rbl2, active compounds read low 0.984 | locus YOR270C, strain vph1, active compounds read low 0.964 | locus YOR290C, strain snf2, active compounds read low 0.99 | locus YOR316C, strain cot1, active compounds read low 1.04 | locus YPL051W, strain arl3, active compounds read low 0.973 | locus YPL078C, strain atp4, active compounds read low 0.926 | locus YPL106C, strain sse1, active compounds read low 0.972 | locus YPL240C, strain hsp82, active compounds read low 0.976 | locus YPL241C, strain CIN2, active compounds read low 1.01 | locus YPL256C, strain CLN2, active compounds read low 0.973 | locus YPR119W, strain clb2, active compounds read low 1 | locus YPR141C, strain kar3, active compounds read low 1 | locus YPR163C, strain tif3, active compounds read low 1.02 | locus YPR167C, strain met16, active compounds read low 1.04 | strain wtn01, active compounds read low 1.07
